# Most compounds without a hit are left out; they make up all but 2% or so of the library.
# APOBEC3G inh: inhibitors of human APOBEC3G DNA deaminase. 330,000 compounds, 0.28% hits. recombinant A3G, ssDNA deamination FAM/TAMRA fluorescence. inhibition, % at 20 µM;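 active = inhibition of at least 40% at 20 µM, with no more than 30% in the related APOBEC3A deaminase screen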;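 also: plate controls were DMSO wells with A3G for no effect and wells lacking A3G enzyme for full effect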
# Target sequence (Q9HC16 whole entry, looked up): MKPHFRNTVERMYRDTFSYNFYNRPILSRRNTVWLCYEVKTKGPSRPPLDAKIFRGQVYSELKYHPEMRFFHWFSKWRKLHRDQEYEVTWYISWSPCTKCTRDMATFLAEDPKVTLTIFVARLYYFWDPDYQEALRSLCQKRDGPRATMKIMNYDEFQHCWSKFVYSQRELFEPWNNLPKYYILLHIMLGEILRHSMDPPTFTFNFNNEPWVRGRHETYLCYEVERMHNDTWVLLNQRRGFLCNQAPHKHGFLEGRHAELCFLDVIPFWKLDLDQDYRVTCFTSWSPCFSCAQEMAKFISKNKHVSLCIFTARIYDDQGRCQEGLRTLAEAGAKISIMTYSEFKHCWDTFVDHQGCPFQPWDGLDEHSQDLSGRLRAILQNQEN
# HGIII-sPLA2 inh: Blocks human group III sPLA2 activity. AID 743126. inhibition, % at 12.2 µM. 370,000 compounds, 0.56% hits. QFRET BODIPY PC-A2 liposome hydrolysis, fluorescence. Q9NZ20;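 active = inhibition above mean plus 3 SD of compounds lying within the high and low control bounds, cut at about 19% in these data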;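 also: 0% = median of test compound wells and 100% = no enzyme DMSO wells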
# NALP1 yeast inh: blocks the NALP1 inflammasome reconstituted in yeast; 280,000 compounds, 0.61% hits; S. cerevisiae NALP1/ASC/caspase-1 growth, X-gal OD620, 72 h; inhibition, % at 10 µM; AID 2071; in the data active = inhibition mostly above about 24%, no sharp cut-off; inactive = mostly below about 32%
# APOBEC3A inh: human APOBEC3A DNA deaminase inhibition. 330,000 compounds, 0.41% hits. recombinant A3A, FAM/TAMRA ssDNA deamination fluorescence. inhibition, % at 20 µM;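 active = at least 40% inhibition at 20 µM here, with at most 30% in a related deaminase screen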;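 also: plate controls were A3A with DMSO for no effect and wells lacking A3A enzyme for full effect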
# CTSL1 counter: cathepsin L1 inhibition, PFM18AAP counter-screen. inhibition, % at 5.96 µM. 300,000 compounds, 0.49% hits. recombinant F. hepatica cathepsin L1, Z-Leu-Arg-MCA fluorescence. AID 1906;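 active = inhibition above the mean of all tested compounds plus 3 SD, set per screening campaign, cut at about 17% in these data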;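 also: 0% = plate median of test compound wells and 100% = 1 µM Z-Phe-Ala-diazomethylketone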
# APOBEC3G confirm: APOBEC3G (human) deaminase inhibition, confirmed. shares compounds with APOBEC3G inh. recombinant A3G ssDNA deaminase, UDG/FAM-TAMRA fluorescence. inhibition, % at 20 µM. 890 compounds, 72% hits. AID 493152;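 active = inhibition reaching a set limit in any replicate at 20 µM, the limit being 80% of the first screen's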
# UDG A3G counter: counter-screen for APOBEC3G inhibitors: E. coli UDG; shares compounds with APOBEC3G inh; UDG counterscreen, FAM/TAMRA oligo fluorescence; inhibition, % at 20 µM; 710 tested, under 10 active; AID 504715;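 active = compounds giving 40% or more inhibition at 20 µM in any one of the three replicates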;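 also: plate controls were DMSO wells with UDG and oligo for no effect and DMSO wells lacking both for full effect; inhibitors lower the FAM signal released by uracil excision and alkaline cleavage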
# * = called active by the depositor; i = inactive; / = no result shown.
SMILES,APOBEC3G inh,HGIII-sPLA2 inh,NALP1 yeast inh,APOBEC3A inh,CTSL1 counter,APOBEC3G confirm,UDG A3G counter
c1ccc(OCc2nnc3sc(-c4cccs4)nn23)cc1,67*,-9,-3,4,0,34*,-36
COc1ccc(CN2CCNC(=O)C2CC(=O)N(Cc2nccn2C)C(C)C)c(OC)c1 (centres undefined),43*,9,i,24,0,16*,-4
CC(=O)N(C1=C(Cl)C(=O)c2ccccc2C1=O)C1CCCCC1,83*,-11,66*,5,23*,92*,-1
CC(C(Sc1ccccc1N)c1ccccc1)[N+](=O)[O-] (centres undefined),65*,2,/,1,-1,26*,-2
C=CCNC(=S)N/N=C/c1ccc(C)c([N+](=O)[O-])c1,/,11,20,/,-1,/,/
COc1cc(/C=C/c2noc(-c3ccccc3O)n2)ccc1OC(C)=O,0,-4,13,4,2,/,/
CCC(=O)Nc1c(C(=O)Nc2cccc(OC)c2)oc2ccccc12,-2,-9,17,5,2,/,/
COC(=O)[C@]12C[C@H](CC(=O)NCC34CC5CC(CC(C5)C3)C4)C(=O)N(Cc3ccco3)C1=C[C@H](C(C)(C)C)O[C@@H]2C,/,-13,/,/,/,/,/
COc1cccc(/C=N/n2c(-c3n[nH]c4c3CCC4)n[nH]c2=S)c1O,66*,12,-4,-4,0,82*,-12
Cc1ccc(-c2n[nH]c(=S)n2/N=C/c2ccncc2)cc1,53*,9,16,-2,-2,65*,7
O=c1c2cccc(Cl)c2nc2n1Cc1ccccc1-2,59*,-1,12,3,0,55*,-1
CN(c1ccc(C(=O)Nc2ccc(Cl)cn2)cc1)S(=O)(=O)c1ccccc1,-3,-15,8,-1,0,/,/
CCOC(=O)c1sc(N/N=C/c2ccccc2)nc1C,53*,1,24,2,-1,64*,2
CC(C)C(=O)Nc1ccccc1N1CCN(S(C)(=O)=O)CC1,0,1,24,-2,0,/,/
Cc1cccc(N2C(=O)C3C4C=CC(C5CC45)C3C2=O)n1 (centres undefined),-3,-1,20,0,1,/,/
CCCN1C(=O)/C(=C/c2ccc(C)o2)SC1=Nc1ccc(OC)cc1,0,-1,9,-1,3,/,/
Fc1ccccc1-c1n[nH]c(=S)n1N=Cc1ccc(OCc2ccccc2)cc1,/,-23,/,/,/,/,/
COc1ccccc1/C=C/C=N/n1c(-c2ccncc2)n[nH]c1=S,47*,8,16,-6,-3,80*,4
O=C(Nc1cc(S(=O)(=O)Nc2ccc(Cl)cc2)ccc1O)c1ccc(S(=O)(=O)N2CCCCCC2)cc1,53*,-16,-19,0,0,44*,11
Cn1c(-c2sccc2OCc2ccccc2)n[nH]c1=S,45*,14,-17,-1,2,78*,-4
C=CCSc1nc2ccsc2c(=O)n1-c1ccccc1,-5,2,12,-2,0,/,/
CCOC(=O)CCSc1n[nH]c(=S)s1,23,15,25,0,-1,/,/
COc1cccc2c(NCc3ccccc3)nc(-n3c(N)nc4ccccc43)nc12,/,-2,/,/,/,/,/
O=c1c2ccccc2sn1-c1ccc(S(=O)(=O)N2CCCC2)cc1,78*,-4,17,4,-5,83*,/
C/C(=N\Nc1cccc2cccnc12)c1ccc(N)cc1,58*,-3,-1,3,0,27,/
Cc1ccc(NNC(=O)c2ccno2)cc1C,42*,7,2,-4,-2,39*,-3
CC(/C=N/n1c(-c2ccco2)n[nH]c1=S)=C\c1ccccc1,12,6,28,0,1,/,/
Clc1ccc(Cl)c(-c2nn3c(COc4ccccc4)nnc3s2)c1,46*,8,-3,7,-2,51*,3
O=c1[nH]c2ccccc2n2c(=S)[nH]nc12,20,10,-6,2,2,/,/
CCN(CC(=O)Nc1ccccc1OC)C(=O)c1cccc(-n2cccc2)c1,-1,-16,1,-3,0,/,/
